From PubChem BioAssay (EPA / NIEHS)
Results filed as inconclusive are left out. The source made the active and inactive calls. The calls were made as follows, unless noted: active = hit-call score of the fitted dose curve at least 0.9, where 1 is the maximum; inconclusive = response in the unintended direction; inactive = score below 0.9.

Columns and labels:
[1] = TOX21_p53_BLA_p2_viability: Viability Assessment in the Tox21 HCT-116 p53 Agonism Beta-lactamase Assay, Phase 2 (AID 2283591);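 also: actives lower the ATP signal meaning cytotoxicity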
In short: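 Cytotoxicity readout: CellTiter-Glo ATP luminescence, 30 min at room temperature, after the beta-lactamase read. Cells were HCT116 exposed 16 h at 37C to compounds pin-transferred at 217-fold dilution from DMSO stocks.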

[2] = target: Cellular tumor antigen p53 (Homo sapiens) (UniProt P04637); experiment: TOX21_p53_BLA_p2_ratio: Tox21 HCT-116 p53 Agonism Beta-lactamase Assay, Ratio, Phase 2 (AID 2283592)
In short: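 Readout: blue/green (460/530 nm) FRET emission ratio after 2 h CCF4-AM loading at room temperature, excitation 405 nm. HCT116 p53 bla cells, 16 h compound exposure at 37C, 5% CO2; agonist direction fitted against DMSO baseline.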

[3] = TOX21_p53_BLA_p3_viability: Viability Assessment in the Tox21 HCT-116 p53 Agonism Beta-lactamase Assay, Phase 3 (AID 2283593);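 also: cells exposed to compound for 16 h before reading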
In short: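 Cellular ATP was quantified by CellTiter-Glo luminescence, read after 30 min at room temperature. Beforehand, HCT116 cells (4000/well) received compound 5 h post-seeding, 217-fold diluted from DMSO, then incubated 16 h at 37C.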

[4] = target: Cellular tumor antigen p53 (Homo sapiens) (UniProt P04637); experiment: TOX21_p53_BLA_p3_ratio: Tox21 HCT-116 p53 Agonism Beta-lactamase Assay, Ratio, Phase 3 (AID 2283596)
In short: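 Cells were seeded at 4000/well, rested 5 h at 37C, then dosed with DMSO compound solutions (217-fold dilution) for 16 h. CCF4-AM substrate was loaded for 2 h at room temperature, and the 460/530 nm emission ratio was fitted for gain of signal versus DMSO.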

[5] = TOX21_p53_BLA_p4_viability: Viability Assessment in the Tox21 HCT-116 p53 Agonism Beta-lactamase Assay, Phase 4 (AID 2283597);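 also: hits lower the luminescence signal meaning cytotoxicity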
In short: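 ATP content by CellTiter-Glo luminescence, 30 min RT, read after the beta-lactamase ratio step. Cells: HCT116, 4000/well, compound added after 5 h, exposure 16 h at 37C. Signal loss = reduced viability.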

[6] = TOX21_p53_BLA_p5_viability: Viability Assessment in the Tox21 HCT-116 p53 Agonism Beta-lactamase Assay, Phase 5 (AID 2283600)
In short: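 ATP luminescence (CellTiter-Glo, 30 min, RT) served as the viability read-out, with loss of signal indicating cytotoxicity. Compounds in DMSO were pinned at a 217-fold dilution onto 4000 cells/well and incubated 16 h, 37C.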

[7] = target: Cellular tumor antigen p53 (Homo sapiens) (UniProt P04637); experiment: TOX21_p53_BLA_p4_ratio: Tox21 HCT-116 p53 Agonism Beta-lactamase Assay, Ratio, Phase 4 (AID 2283601)
In short: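 Signal is the blue/green (460nm/530nm) ratio of cleaved versus uncleaved CCF4-AM substrate, read after 2 h substrate loading. Cells were HCT116 carrying the p53-responsive beta-lactamase reporter, dosed 16 h at 37C, 5% CO2; CellTiter-Glo measured in parallel.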

[8] = target: Cellular tumor antigen p53 (Homo sapiens) (UniProt P04637); experiment: TOX21_p53_BLA_p5_ratio: Tox21 HCT-116 p53 Agonism Beta-lactamase Assay, Ratio, Phase 5 (AID 2283599)
In short: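 Beta-lactamase reporter ratio (blue 460 nm over green 530 nm, 405 nm excitation) after 2 h CCF4-AM loading, in HCT-116 cells exposed 16 h at 37 C to compounds pinned at 217-fold dilution. Increases relative to DMSO baseline scored.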

[9] = CCTE_Deisenroth_AIME_96WELL_CTox_Active: Cytotoxicity Assessment (CTOX) in CCTE's 96-well Estrogen Receptor Transactivation Assay with AIME metabolic competence (metabolism positive), Deisenroth Lab (AID 2284028)
In short: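 Cytotoxicity in VM7Luc4E2 breast cells after 24 h exposure to medium from a 2 h metabolic pre-incubation with induced rat hepatic S9 in alginate microspheres; fluorescent live-cell protease readout, 10-point series 0.002–200 uM, n=4.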

[10] = CCTE_Shafer_MEA_dev_firing_rate_mean: CCTE's Neural Network Formation Assay for Mean Firing Rate, Shafer Lab (AID 2284031; active = hit-call score of the fitted dose curve at least 0.9, where 1 is the maximum; inactive = score below 0.9)
In short: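 Read-out: spike count/recording length, averaged over active electrodes, then AUC across days 5, 7, 9, 12. Rat cortical cultures on MEA; continuous 12-day exposure, media and treatment renewed DIV 5, 9; DMSO baseline.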

[11] = CCTE_Shafer_MEA_dev_per_burst_spike_percent: CCTE's Neural Network Formation Assay for Percent of Spikes in a Burst, Shafer Lab (AID 2284032; active = hit-call score of the fitted dose curve at least 0.9, where 1 is the maximum; inactive = score below 0.9)
In short: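 Value is trapezoidal AUC over recordings on days 5, 7, 9 and 12 of the well-mean fraction of spikes falling in single-electrode bursts; rat cortical cultures exposed continuously from plating, treatment renewed DIV 5 and 9, fitted downward against DMSO.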

[12] = CCTE_Shafer_MEA_dev_active_electrodes_number: CCTE's Neural Network Formation Assay for Number of Active Electrodes, Shafer Lab (AID 2284040)
In short: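 Developing rat cortical networks on MEAs, exposed DIV 0–12. Value is the AUC of active-electrode counts (≥5 spikes/min) from days 5, 7, 9, 12, relative to DMSO.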

[13] = CCTE_Shafer_MEA_dev_burst_rate: CCTE's Neural Network Formation Assay for Burst Rate, Shafer Lab (AID 2284042; active = hit-call score of the fitted dose curve at least 0.9, where 1 is the maximum; inactive = score below 0.9)
In short: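 Cells plated, treated day 0; recorded DIV 5, 7, 9, 12; fed and re-treated DIV 5, 9. Endpoint: bursts per recording time, active-electrode well mean, trapezoidal AUC, fitted in decreasing direction against DMSO baseline.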

[14] = CCTE_Shafer_MEA_dev_bursting_electrodes_number: CCTE's Neural Network Formation Assay for Number of Bursting Electrodes, Shafer Lab (AID 2284043)
In short: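 Number of electrodes reaching ≥1 burst every 2 min was recorded at DIV 5, 7, 9 and 12 and collapsed as trapezoidal area under the curve. Cultures were rat cortical neurons on MEA plates, dosed continuously from plating with medium and treatment refreshed on DIV 5 and 9.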

[15] = CCTE_Shafer_MEA_dev_per_burst_interspike_interval: CCTE's Neural Network Formation Assay for Burst Interspike Interval, Shafer Lab (AID 2284044; active = hit-call score of the fitted dose curve at least 0.9, where 1 is the maximum; inactive = score below 0.9)
In short: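 Readout is the average time between spikes inside single-electrode bursts, taken as a well mean across bursting electrodes. Cortical neurons from rat developed networks on MEA plates under continuous 12-day exposure; recordings on days 5, 7, 9 and 12 were integrated by trapezoidal AUC.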

[16] = CCTE_Shafer_MEA_dev_burst_duration_mean: CCTE's Neural Network Formation Assay for Mean Burst Duration, Shafer Lab (AID 2284045; active = hit-call score of the fitted dose curve at least 0.9, where 1 is the maximum; inactive = score below 0.9)
In short: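 Mean single-electrode burst duration (first to last spike), averaged over bursting electrodes per well, then integrated as area-under-curve across recordings at days 5, 7, 9 and 12. Rat cortical cultures on MEAs, compound present from plating, refreshed at feeds.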

[17] = CCTE_Shafer_MEA_dev_interburst_interval_mean: CCTE's Neural Network Formation Assay for Mean Interburst Interval, Shafer Lab (AID 2284046; active = hit-call score of the fitted dose curve at least 0.9, where 1 is the maximum; inactive = score below 0.9;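 also: well-mean interburst interval of bursting electrodes as AUC over four recording days; curve fitted for decrease in interburst interval relative to DMSO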)
In short: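 Developing rat cortical networks on 48-well MEAs receive compound from the day of plating. Burst intervals from each active electrode are averaged per well, and AUC over the recording days is fitted in the negative direction against DMSO.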

[18] = CCTE_Shafer_MEA_dev_inter_network_spike_interval_mean: CCTE's Neural Network Formation Assay for Mean Inter-network Spike Interval, Shafer Lab (AID 2284047; active = hit-call score of the fitted dose curve at least 0.9, where 1 is the maximum; inactive = score below 0.9)
In short: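 Rat cortical cultures, 1.5 x 10^5 cells/well on 48-well MEA plates; continuous exposure days 0–12, medium and compound refreshed DIV 5, 9. Mean time between consecutive network-spike peaks; AUC across DIV 5/7/9/12; DMSO baseline, negative fitting direction.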

[19] = CCTE_Shafer_MEA_dev_network_spike_number: CCTE's Neural Network Formation Assay for Number of Network Spikes, Shafer Lab (AID 2284048; active = hit-call score of the fitted dose curve at least 0.9, where 1 is the maximum; inactive = score below 0.9)
In short: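 Number of network spikes (coordinated firing across electrodes) recorded on days 5, 7, 9 and 12 and summarised as area under the curve. Rat cortical cultures on MEA, continuous compound exposure with full medium/treatment exchange at DIV 5 and 9.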

[20] = CCTE_Shafer_MEA_dev_spike_duration_mean: CCTE's Neural Network Formation Assay for Mean Spike Duration, Shafer Lab (AID 2284051; active = hit-call score of the fitted dose curve at least 0.9, where 1 is the maximum; inactive = score below 0.9;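 also: mean network spike duration pooled as area under curve over DIV 5 to 12 recordings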)
In short: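 Readout is the average length of network spikes, clustered firing across electrodes, summed over DIV 5, 7, 9 and 12 as area under the curve. Neurons from rat cortex developed networks on MEA plates under continuous 12-day exposure.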

[21] = CCTE_Shafer_MEA_dev_network_spike_duration_std: CCTE's Neural Network Formation Assay for Standard Deviation of Network Spike Duration, Shafer Lab (AID 2284052; active = hit-call score of the fitted dose curve at least 0.9, where 1 is the maximum; inactive = score below 0.9;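 also: hits are decreases in network spike duration SD versus DMSO vehicle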)
In short: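 Read-out is the trapezoidal area-under-the-curve across recordings made on days 5, 7, 9 and 12, fitted in the negative direction against DMSO baseline. Neurons were primary rat cortical cells treated from day 0, with treatment renewed at each feed.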

[22] = CCTE_Shafer_MEA_dev_per_network_spike_spike_number_mean: CCTE's Neural Network Formation Assay for Mean Number of Spikes in a Network Spike, Shafer Lab (AID 2284053; active = hit-call score of the fitted dose curve at least 0.9, where 1 is the maximum; inactive = score below 0.9)
In short: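 Continuous twelve-day exposure of developing rat cortical networks grown over 16 microelectrodes per well; spontaneous firing is captured at four time points, and the per-network-spike spike number is integrated over development by trapezoidal AUC.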

[23] = CCTE_Shafer_MEA_dev_per_network_spike_spike_percent: CCTE's Neural Network Formation Assay for Percent of Spikes in a Network Spike, Shafer Lab (AID 2284054; active = hit-call score of the fitted dose curve at least 0.9, where 1 is the maximum; inactive = score below 0.9)
In short: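 Metric: fraction of spikes falling in a 0.05 s window at network-spike peaks. Recordings were made on days 5, 7, 9 and 12 and collapsed by trapezoidal AUC. Cultures were rat cortical neurons on MEA plates, dosed continuously from plating, re-dosed at media changes.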

[24] = CCTE_Shafer_MEA_dev_LDH: CCTE's Lactate Dehydrogenase Assay for Cytotoxicity in the Neural Network Formation Assay, Shafer Lab (AID 2284068);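 also: exposure for twelve days from plating with re-dosing on DIV 5 and 9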
In short: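 Cytotoxicity companion to network-formation recordings: rat cortical neurons received compound over 12 days of development, re-dosed at DIV 5 and 9 feeds. Viability was inferred from LDH enzyme activity relative to DMSO.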

[25] = CCTE_Shafer_MEA_dev_mutual_information_norm: CCTE's Neural Network Formation Assay for Mutual Information Normalization, Shafer Lab (AID 2284091; active = hit-call score of the fitted dose curve at least 0.9, where 1 is the maximum; inactive = score below 0.9)
In short: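 Shared information across electrodes, tracked on days 5, 7, 9 and 12 of network development and collapsed as trapezoidal area under the curve. Rat cortical cultures were treated continuously from plating, with treatment renewed at feeds on DIV 5 and 9; DMSO baseline, negative-direction fit.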

[26] = CCTE_Shafer_MEA_dev_correlation_coefficient_mean: CCTE's Neural Network Formation Assay for Mean Correlation Coefficient, Shafer Lab (AID 2284093; active = hit-call score of the fitted dose curve at least 0.9, where 1 is the maximum; inactive = score below 0.9)
In short: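 Read-out: well-mean correlation coefficient of spike trains between electrode pairs, collapsed over four recording days as trapezoidal area-under-the-curve. Developing rat cortical neuron networks grown on MEAs received test chemical continuously from plating.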

Chain of Cellular tumor antigen p53 (Homo sapiens) (P04637 whole entry, looked up): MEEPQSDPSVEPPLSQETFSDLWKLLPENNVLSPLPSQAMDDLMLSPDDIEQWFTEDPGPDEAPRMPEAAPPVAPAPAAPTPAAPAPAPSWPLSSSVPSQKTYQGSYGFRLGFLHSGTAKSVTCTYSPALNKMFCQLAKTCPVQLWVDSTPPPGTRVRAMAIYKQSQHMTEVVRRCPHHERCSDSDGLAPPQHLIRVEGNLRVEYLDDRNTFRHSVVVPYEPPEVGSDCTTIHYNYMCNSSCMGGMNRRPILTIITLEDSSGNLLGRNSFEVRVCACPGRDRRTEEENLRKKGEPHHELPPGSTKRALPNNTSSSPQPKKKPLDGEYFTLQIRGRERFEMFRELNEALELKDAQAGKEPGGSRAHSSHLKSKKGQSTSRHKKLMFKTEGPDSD

**Q.** With O=C1c2ccccc2C(=O)C1C(=O)C(c1ccccc1)c1ccccc1 as the compound, how does the outcome [1] read?
**A.** inactive

**Q.** What about the AC50 [2] of the same compound?
**A.** 37.1 µM (active)

**Q.** And the outcome [3]?
**A.** inactive

**Q.** And the outcome [4]?
**A.** inactive

**Q.** And the AC50 [5]?
**A.** 44 µM (active)

**Q.** What about the outcome [6] of the same compound?
**A.** inactive

**Q.** What about the AC50 [7] of the same compound?
**A.** 36.6 µM (active)

**Q.** For CCNC1(c2cccs2)CCCCC1=O (stereo not drawn), which outcome [1] is on record?
**A.** inactive

**Q.** What about the outcome [2] of the same compound?
**A.** inactive

**Q.** And the outcome [3]?
**A.** inactive

**Q.** And the outcome [4]?
**A.** inactive

**Q.** And the outcome [8]?
**A.** inactive

**Q.** What does the source list for c1ccc2c(c1)cc1ccc3cccc4ccc2c1c34?
**A.** outcome [1]: inactive; AC50 [2]: 2.05 µM (active); outcome [3]: inactive; AC50 [4]: 4.14 µM (active); outcome [5]: inactive; AC50 [8]: 1.56 µM (active); outcome [6]: inactive; AC50 [7]: 2.39 µM (active); outcome [9]: inactive; outcome [10]: inactive; outcome [11]: inactive; outcome [12]: inactive; outcome [13]: inactive; outcome [14]: inactive; outcome [15]: inactive; outcome [16]: inactive; outcome [17]: inactive; outcome [18]: inactive; outcome [19]: inactive; outcome [20]: inactive; outcome [21]: inactive; outcome [22]: inactive; outcome [23]: inactive; outcome [24]: inactive; outcome [25]: inactive; outcome [26]: inactive

**Q.** Which outcome [1] does the source give for NC(=O)CI here?
**A.** inactive

**Q.** What about the outcome [2] of the same compound?
**A.** inactive

**Q.** And the outcome [3]?
**A.** inactive

**Q.** What about the outcome [4] of the same compound?
**A.** inactive

**Q.** And the outcome [8]?
**A.** inactive
